Results: the supplement of paper PMC6555819

Key:
Experiment in all cases: PBM binding z-score (relative to random genomic background probes); higher = stronger binding; sequences stand for … in GC…GCGATTGACAGCGTAGAATGAAGG
[1] = test system: PPARg:RXRa DBDmut IVT, anti-RXR (DBD mutation: RXRa K156A/R161A, NR concentration 270 nM, RXRa partner concentration 90 nM)
Procedure, shortened: (§1)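 Binding z-scores were set against random background probes. The data came from custom Agilent 4×180K protein-binding microarrays carrying double-stranded probes with 34-nt variable regions, incubated 1 h with ligand-free nuclear receptor dimers. Partner-specific antibodies detected binding, and scanned fluorescence was regression-normalized.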

[2] = test system: PPARg:RXRa IVT, anti-PPARg (NR concentration 270 nM, RXRa partner concentration 90 nM)
Procedure, shortened: as §1

[3] = test system: PPARg DBDmut:RXRa IVT, anti-PPARg (DBD mutation: PPARg1 K132A/R137A, NR concentration 270 nM, RXRa partner concentration 90 nM)
Procedure, shortened: as §1

[4] = test system: PPARg DBDmut IVT, anti-PPARg (DBD mutation: PPARg1 K132A/R137A, NR concentration 270 nM)
Procedure, shortened: as §1

[5] = test system: PPARg homodimer (NR concentration 180 nM)
Procedure, shortened: as §1

[6] = test system: PXR:RXRa (NR concentration 270 nM, RXRa partner concentration 90 nM)
Procedure, shortened: as §1

[7] = test system: PXR homodimer (NR concentration 270 nM)
Procedure, shortened: as §1

[8] = test system: RARa:RXR (NR concentration 270 nM, RXRa partner concentration 90 nM)
Procedure, shortened: as §1

[9] = test system: RARa homodimer (NR concentration 270 nM)
Procedure, shortened: as §1

[10] = test system: RARb:RXRa (NR concentration 270 nM, RXRa partner concentration 90 nM)
Procedure, shortened: as §1

[11] = test system: RARb homodimer (NR concentration 270 nM)
Procedure, shortened: as §1

[12] = test system: RARg:RXRa (NR concentration 270 nM, RXRa partner concentration 90 nM)
Procedure, shortened: as §1

[13] = test system: RARg homodimer (NR concentration 270 nM)
Procedure, shortened: as §1

[14] = test system: RXRa DBDmut IVT, anti-RXR (DBD mutation: RXRa K156A/R161A, NR concentration 90 nM)
Procedure, shortened: as §1

[15] = test system: RXRa homodimer (NR concentration 180 nM)
Procedure, shortened: as §1

[16] = test system: THRa:RXRa (NR concentration 90 nM, RXRa partner concentration 90 nM)
Procedure, shortened: as §1

[17] = test system: THRa homodimer (NR concentration 90 nM)
Procedure, shortened: as §1

[18] = test system: VDR:RXRa (NR concentration 270 nM, RXRa partner concentration 90 nM)
Procedure, shortened: as §1

[19] = test system: VDR homodimer (NR concentration 270 nM)
Procedure, shortened: as §1

Row | Sequence | PBM binding z-score [1] | PBM binding z-score [2] | PBM binding z-score [3] | PBM binding z-score [4] | PBM binding z-score [5] | PBM binding z-score [6] | PBM binding z-score [7] | PBM binding z-score [8] | PBM binding z-score [9] | PBM binding z-score [10] | PBM binding z-score [11] | PBM binding z-score [12] | PBM binding z-score [13] | PBM binding z-score [14] | PBM binding z-score [15] | PBM binding z-score [16] | PBM binding z-score [17] | PBM binding z-score [18] | PBM binding z-score [19]
1 | TATCCTAGGTCATTCAGGGGCCAGTATAGAAAGC | 4.17 | 4.85 | 1.68 | 2.21 | 3.21 | 3.08 | 0.861 | 3.84 | 1.26 | 4.08 | 3.68 | 6.44 | 4.99 | 2.55 | 3.59 | 3.76 | 1.57 | 3.57 | 2.01
2 | CATACAGGGTCAGCTAGGCCGGAGTAGGGACGGC | 0.767 | 2.06 | 0.399 | 0.204 | 1.63 | 1.76 | -0.278 | 2.9 | 0.038 | 3.87 | 3 | 4.28 | 4.35 | 1.18 | 3.93 | 2.78 | 0.818 | 3.08 | 0.84
3 | TCATATAGCTAAAAGGTGAAAGTCGGTGTGGTAA | 2.08 | 0.996 | 0.333 | 0.116 | 0.824 | 0.793 | 0.353 | 1.37 | 0.703 | 1.5 | 1.42 | 0.817 | 0.551 | 0.962 | 1.4 | 0.958 | 0.0793 | 0.864 | -0.201
4 | GGAACGAGGGCAAATTGATAGCAGAGTTTGATGG | 3.46 | 2.68 | 0.618 | -0.23 | 0.358 | 0.625 | 0.703 | 0.402 | -0.436 | 2.23 | 1.18 | 1.48 | 1.67 | 2.21 | 1 | 0.906 | -0.171 | 0.922 | 1.31
5 | TCTATTAGTTGATTGGGGCAACCGAAACAGCGGA | 2.23 | 1.52 | 0.999 | 1.72 | 0.142 | 0.811 | 0.783 | 1.14 | 1.31 | 1.03 | 0.682 | 0.564 | 0.336 | 1.34 | 0.882 | 0.545 | 0.527 | 0.952 | 0.77
6 | CCAGACTGGTGAAAGGTAACTCAGTCTGGTACGC | 0.00689 | 0.829 | -0.709 | -0.951 | 0.201 | -0.0709 | -0.492 | 0.039 | -0.414 | 0.363 | 0.104 | 0.0585 | -0.236 | -0.492 | 0.524 | 0.18 | -0.494 | -0.0185 | -0.181
7 | CCTGATAGGTCATGGTCAGCTAATCTACAGTATG | 3.61 | 2.99 | 1.15 | 0.715 | 2.24 | 2.79 | 0.473 | 4.02 | 1.43 | 4.18 | 3.69 | 5.08 | 5.2 | 1.57 | 5.33 | 2.46 | 0.212 | 2.95 | 0.195
8 | TGAATGAGGTTACAGATCAGGGAACGTGGCGTCG | 2.62 | 3.25 | 0.697 | 0.0776 | 0.777 | 0.892 | -0.64 | 1.67 | 0.0673 | 1.9 | 0.793 | 1.89 | 1.4 | 0.394 | 2.29 | 2.67 | 0.836 | 0.932 | 0.364
9 | TCATATAGGTAAATGGTGAAAGTCGGTGTGGTAA | 3.92 | 2.4 | 0.569 | 0.625 | 1.49 | 0.445 | 0.609 | 0.554 | 1.52 | 0.243 | 0.19 | 0.0436 | -0.12 | 1.83 | 0.476 | 0.0433 | 0.202 | 0.561 | 0.415
10 | ATATGTAGGTTACCTCCGGGTCATTCAGGCTATG | 7.18 | 6.7 | 1.67 | 1.41 | 1.74 | 3.67 | 1.8 | 3.75 | 0.561 | 2.51 | 3.04 | 4.19 | 2.43 | 0.792 | 3.8 | 3.78 | 2.66 | 4.01 | 2.02
11 | ACTTACGGGTCAACGAGGTTATACCACGCGTATA | 3.73 | 3.99 | 1.8 | 1.74 | 2.9 | 5.43 | 4.36 | 5.72 | 1.26 | 4.34 | 3.79 | 5.84 | 5.48 | 3.08 | 6.66 | 3.97 | 1.34 | 7.92 | 4.44
12 | AGAATGAGGTTACCAAAGAGCAGGGAAACGCTTG | 3.47 | 2.96 | 0.794 | -0.0129 | 0.046 | 1.05 | -0.21 | 1.71 | -0.396 | 2 | 0.563 | 1.8 | 1.43 | 0.987 | 2.24 | 2.73 | 0.573 | 1.05 | 0.0969
13 | CGCACTAGGTCAGAACAGGACAGTGAAGGATGAT | 7.11 | 7.1 | 0.649 | 0.931 | 1.4 | 1.07 | 0.443 | 1.39 | 0.474 | 3.02 | 2.18 | 2.44 | 3.31 | 0.675 | 1.34 | 3.71 | 0.508 | 0.776 | -0.275
14 | ACTAGCAGGCCAAGGGACACTCAAGATTAGTCCG | 0.487 | 0.462 | -1.43 | -0.851 | -0.118 | -0.905 | -0.667 | -0.78 | -0.11 | 1.05 | 0.745 | 0.424 | 0.835 | -0.24 | -0.0147 | -0.112 | -0.143 | -0.487 | -0.433
15 | TCGAGTAGGCTACCAATGGGGCATTCAGCTTTCT | 1.55 | 0.414 | -0.67 | -1.72 | -1.23 | -0.438 | -0.888 | -0.72 | -1.3 | -0.208 | -0.245 | -0.505 | -0.706 | -0.0858 | -0.356 | -0.828 | -0.931 | -0.442 | -0.898
